# Activity calls are given as the source filed them. The call rests on the fitted dose curve; in most records, active means well fitted curve in the direction sought with a large enough effect; inconclusive means small, poorly fitted or top-dose-only effect, or another doubt; inactive means no such curve, though single readings can be large or run the other way.
# Target: Hexokinase-4 (Homo sapiens) + Glucokinase regulatory protein (Homo sapiens) (UniProt P35557+Q14397)
# Experiment: qHTS assay for inhibitors of recombinant human GCK-GKRP interaction: HTRF assay (AID 743207);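 further: 0% = DMSO with GCK present and -100% = DMSO wells lacking GCK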
# Settings: recombinant GCK-GKRP HTRF binding, 60 min, with sorbitol-6-phosphate; series mostly up to 57.5 µM; activity change, negative = inhibition: at the top concentration
# In short: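 Steps: dispense GCK–GKRP complex (5 nM each, GST- and FLAG-tagged) with 2 uM S6P; pin in compounds; add XL665/Eu-cryptate-labelled antibodies; incubate 60 min at room temperature; read time-resolved FRET at 665 and 615 nm.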
# Sequence of Hexokinase-4 (Homo sapiens) + Glucokinase regulatory protein (Homo sapiens) (P35557 whole entry, looked up): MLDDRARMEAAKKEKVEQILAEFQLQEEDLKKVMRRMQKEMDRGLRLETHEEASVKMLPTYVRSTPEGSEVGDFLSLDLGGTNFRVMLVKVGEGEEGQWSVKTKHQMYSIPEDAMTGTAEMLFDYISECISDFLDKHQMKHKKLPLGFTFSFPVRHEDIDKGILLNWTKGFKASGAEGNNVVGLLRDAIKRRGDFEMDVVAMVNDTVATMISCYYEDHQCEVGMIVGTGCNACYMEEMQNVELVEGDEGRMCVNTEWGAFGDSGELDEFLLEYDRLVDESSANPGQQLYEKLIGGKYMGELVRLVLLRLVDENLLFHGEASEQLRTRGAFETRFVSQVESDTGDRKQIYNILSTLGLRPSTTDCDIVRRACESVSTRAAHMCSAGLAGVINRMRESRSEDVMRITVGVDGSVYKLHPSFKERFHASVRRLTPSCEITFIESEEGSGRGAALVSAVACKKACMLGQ
# Sequence of Hexokinase-4 (Homo sapiens) + Glucokinase regulatory protein (Homo sapiens) (Q14397 whole entry, looked up): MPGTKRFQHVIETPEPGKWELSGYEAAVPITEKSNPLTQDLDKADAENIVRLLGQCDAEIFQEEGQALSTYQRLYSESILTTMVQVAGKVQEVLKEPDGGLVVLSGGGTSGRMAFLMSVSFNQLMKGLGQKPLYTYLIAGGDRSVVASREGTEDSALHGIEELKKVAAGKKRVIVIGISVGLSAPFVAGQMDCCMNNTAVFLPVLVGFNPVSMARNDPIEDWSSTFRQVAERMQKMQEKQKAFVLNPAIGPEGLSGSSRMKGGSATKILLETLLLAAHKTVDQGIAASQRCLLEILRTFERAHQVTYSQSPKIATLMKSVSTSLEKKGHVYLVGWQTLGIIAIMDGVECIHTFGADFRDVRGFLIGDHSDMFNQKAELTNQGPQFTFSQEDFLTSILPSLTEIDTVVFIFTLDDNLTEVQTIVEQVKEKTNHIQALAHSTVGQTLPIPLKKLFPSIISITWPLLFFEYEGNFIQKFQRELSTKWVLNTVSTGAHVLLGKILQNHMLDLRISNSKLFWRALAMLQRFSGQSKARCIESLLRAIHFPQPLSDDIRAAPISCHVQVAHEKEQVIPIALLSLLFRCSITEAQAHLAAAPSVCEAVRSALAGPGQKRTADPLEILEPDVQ
row,Structure (SMILES),"activity change, negative = inhibition"
1,CCN(CC)CCNC(=O)c1cc(S(C)(=O)=O)ccc1OC,-11% (inactive)
2,c1cnc(N2CCN(Cc3ccc4c(c3)OCO4)CC2)nc1,-9.37% (inactive)
3,CC[N+](C)(C)c1cccc(O)c1,-0.0902% (inactive)
4,CCCCCCCC/C=C\CCCCCCCC(=O)NCc1ccc(O)c(OC)c1,14.7% (inactive)
5,CCN(CC)CCCN(c1ccccc1)C1Cc2ccccc2C1,-3.81% (inactive)
6,CCn1cc(C(=O)O)c(=O)c2cc3c(cc21)OCO3,-17.9% (inactive)
7,CN1CCN(C2=Nc3ccccc3Oc3ccc(Cl)cc32)CC1,-7.87% (inactive)
8,CC1=NS(=O)(=O)c2cc(Cl)ccc2N1,-13% (inactive)
9,Cc1nc2sccn2c(=O)c1CCN1CCC(=C(c2ccc(F)cc2)c2ccc(F)cc2)CC1,-8.17% (inactive)
10,N[C@@H](COP(=O)(O)O)C(=O)O,8.78% (inactive)
11,CCN(CC)CCOCCOC(=O)C1(c2ccccc2)CCCC1,19.4% (inactive)
12,CC(N=C(NC#N)Nc1ccncc1)C(C)(C)C (centres undefined),-4.49% (inactive)
13,Fc1ccc(C(c2ccc(F)cc2)N2CCN(C/C=C/c3ccccc3)CC2)cc1,10.5% (inactive)
14,FC(F)(F)c1ccccc1-n1ccnc1,10.5% (inactive)
15,COc1ccc2c(c1OC)C(=O)O[C@@H]2[C@H]1c2c(cc3c(c2OC)OCO3)CCN1C,-18% (inactive)
16,CCC(=O)c1ccc2c(c1)N(CCCN(C)C)c1ccccc1S2,-0.348% (inactive)
17,CC(C)NCC(O)c1cc(O)cc(O)c1 (centres undefined),-2.56% (inactive)

row,Structure (SMILES),"activity change, negative = inhibition"
1,CC(C)[N+](C)(CCOC(=O)C1c2ccccc2Oc2ccccc21)C(C)C,1.68% (inactive)
2,COCCc1ccc(OCC(O)CNC(C)C)cc1 (centres undefined),-3.61% (inactive)
3,CO[C@@]1(NC(=O)CSCC#N)C(=O)N2C(C(=O)O)=C(CSc3nnnn3C)CS[C@@H]21,1.1% (inactive)
4,CCn1ccnc1CC1COc2ccccc2O1 (centres undefined),-9.42% (inactive)
5,CC(C)(C)c1ccc(C(=O)CCCN2CCC(OC(c3ccccc3)c3ccccc3)CC2)cc1,4.5% (inactive)
6,CCN(CC)CC(=O)Nc1c(C)cccc1C,-6.92% (inactive)
7,O=C(O)CP(=O)(O)O,-0.964% (inactive)
8,CN1CCN(CC(=O)N2c3ccccc3C(=O)Nc3cccnc32)CC1,-13.9% (inactive)
9,COc1ccc([C@@H]2Sc3ccccc3N(CCN(C)C)C(=O)[C@@H]2OC(C)=O)cc1,-11.8% (inactive)
10,CC(=O)Oc1cc(C(C)C)c(OCCN(C)C)cc1C,3.07% (inactive)
11,C(=C\c1ccccc1)/CN1CCN(C(c2ccccc2)c2ccccc2)CC1,-7.05% (inactive)
12,Cc1cccc(C)c1NC(=O)C(C)N (centres undefined),-10.3% (inactive)
13,CCOC(=O)C1=C(C)NC(C)=C(C(=O)OC)C1c1cccc(Cl)c1Cl (centres undefined),-4% (inactive)
14,COCCCC/C(=N\OCCN)c1ccc(C(F)(F)F)cc1,6.85% (inactive)
15,CC(C)(C)NCC(O)c1cc(O)cc(O)c1 (centres undefined),4.44% (inactive)
16,Cc1ccc(Cl)c(Nc2ccccc2C(=O)O)c1Cl,-4.44% (inactive)
17,CN(C)C(=O)Oc1ccc[n+](C)c1,7.28% (inactive)

# From PubChem BioAssay (NCATS)
